# Test results published in the supplement of paper PMC8728848.
# This excerpt belongs to a sample that is enriched for the strongest signals.
# Tests used:
# Test in all cases: glycan array binding signal (z-score within array); higher = stronger binding
# Details in all cases: glycan notation: IUPAC condensed, linker removed
# [1] = molecular target: Fuc(a1-2)Gal(b1-3)GalNAc(a1-3)[Fuc(a1-2)]Gal(b1-4)Glc
# In short: (§1)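 Glycan array data were curated from 3228 arrays in the Consortium for Functional Glycomics database and kept only where the protein sequence was available. Glycan names were converted to IUPAC-condensed notation, and columns mapping to the same glycan were averaged. The binding signal is a within-array Z-score, averaged across arrays of the same protein sequence at different concentrations or buffers and across linkers. Negative Z-scores can be read as non-binding.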
# [2] = molecular target: Fuc(a1-2)Gal(b1-4)Fuc(a1-3)]GlcNAc(b1-2)Man(a1-3)[Fuc(a1-2)Gal(b1-4)[Fuc(a1-3)]GlcNAc(b1-2)Man(a1-6)]Man(b1-4)GlcNAc(b1-4)GlcNAc
# In short: as §1
# [3] = molecular target: Fuc(a1-2)Gal(b1-4)[Fuc(a1-3)]GlcNAc(b1-2)Man(a1-3)[Fuc(a1-2)Gal(b1-4)[Fuc(a1-3)]GlcNAc(b1-2)Man(a1-6)]Man(b1-4)GlcNAc(b1-4)[Fuc(a1-6)]GlcNAc
# In short: as §1
# [4] = molecular target: Fuc(a1-2)Gal(b1-4)[Fuc(a1-3)]GlcNAc(b1-3)Gal(b1-4)[Fuc(a1-3)]GlcNAc(b1-3)Gal(b1-4)[Fuc(a1-3)]GlcNAc
# In short: as §1
# Fuc(a1-2)Gal6S(b1-4)Glc = molecular target: Fuc(a1-2)Gal6S(b1-4)Glc
# In short: as §1
# [5] = molecular target: Fuc(a1-2)[Gal(a1-3)]Gal(b1-3)GalNAc(b1-3)Gal(a1-4)Gal(b1-4)Glc
# In short: as §1
# [6] = molecular target: Fuc(a1-2)[Gal(a1-3)]Gal(b1-4)[Fuc(a1-3)]Glc
# In short: as §1
# [7] = molecular target: Fuc(a1-2)[Gal(a1-3)]Gal(b1-4)[Fuc(a1-3)]GlcNAc
# In short: as §1
# [8] = molecular target: Fuc(a1-2)[GalNAc(a1-3)]Gal(b1-3)GlcNAc(b1-3)GalNAc
# In short: as §1
# [9] = molecular target: Fuc(a1-2)[GalNAc(a1-3)]Gal(b1-4)Glc
# In short: as §1
# Fuc(a1-3)GlcNAc = molecular target: Fuc(a1-3)GlcNAc
# In short: as §1
# [10] = molecular target: Fuc(a1-3)[Gal(b1-4)]GlcNAc6S
# In short: as §1
# Gal(b1-3)Gal(b1-4)GlcNAc = molecular target: Gal(b1-3)Gal(b1-4)GlcNAc
# In short: as §1
# [11] = molecular target: Gal(b1-3)GlcNAc(a1-6)Gal(b1-4)GlcNAc
# In short: as §1
# [12] = molecular target: Gal(b1-3)GlcNAc(b1-6)GalNAc
# In short: as §1
# [13] = molecular target: Gal(b1-4)GlcNAc(b1-2)Man(a1-3)[Gal(b1-4)GlcNAc(b1-2)Man(a1-6)]Man(b1-4)GlcNAc(b1-4)[Fuc(a1-6)]GlcNAc
# In short: as §1
# [14] = molecular target: Gal(b1-4)GlcNAc(b1-3)Gal(b1-4)GlcNAc
# In short: as §1
# [15] = molecular target: Gal(b1-4)GlcNAc(b1-3)Gal(b1-4)GlcNAc(b1-3)Gal(b1-4)GlcNAc(b1-2)[Gal(b1-4)GlcNAc(b1-3)Gal(b1-4)GlcNAc(b1-3)Gal(b1-4)GlcNAc(b1-6)]Man(a1-6)[Gal(b1-4)GlcNAc(b1-3)Gal(b1-4)GlcNAc(b1-3)Gal(b1-4)GlcNAc(b1-2)Man(a1-3)]Man(b1-4)GlcNAc(b1-4)[Fuc(a1-6)]GlcNAc
# In short: as §1
# [16] = molecular target: Gal(b1-4)GlcNAc(b1-3)Gal(b1-4)GlcNAc(b1-3)Gal(b1-4)GlcNAc(b1-3)Gal(b1-4)GlcNAc(b1-2)Man(a1-3)[Gal(b1-4)GlcNAc(b1-3)Gal(b1-4)GlcNAc(b1-3)Gal(b1-4)GlcNAc(b1-3)Gal(b1-4)GlcNAc(b1-2)Man(a1-6)]Man(b1-4)GlcNAc(b1-4)GlcNAc
# In short: as §1
# [17] = molecular target: Gal(b1-4)GlcNAc(b1-3)GalNAc
# In short: as §1
# Gal(b1-4)GlcNAc6P = molecular target: Gal(b1-4)GlcNAc6P
# In short: as §1
# [18] = molecular target: Gal3S(b1-4)[Fuc(a1-3)]Glc6S
# In short: as §1
# GlcA(b1-6)Gal = molecular target: GlcA(b1-6)Gal
# In short: as §1
# [19] = molecular target: GlcNAc(a1-3)Gal(b1-4)GlcNAc
# In short: as §1
# [20] = molecular target: GlcNAc(a1-4)Gal(b1-4)GlcNAc(b1-3)Gal(b1-4)Glc
# In short: as §1
# [21] = molecular target: GlcNAc(b1-2)Man(a1-3)[GlcNAc(b1-4)][GlcNAc(b1-2)Man(a1-6)]Man(b1-4)GlcNAc(b1-4)GlcNAc
# In short: as §1
# [22] = molecular target: GlcNAc(b1-2)[GlcNAc(b1-4)]Man(a1-3)[GlcNAc(b1-4)][GlcNAc(b1-2)[GlcNAc(b1-6)]Man(a1-6)]Man(b1-4)GlcNAc(b1-4)GlcNAc
# In short: as §1
# [23] = molecular target: GlcNAc(b1-3)Gal(b1-4)GlcNAc(b1-2)Man(a1-3)[GlcNAc(b1-3)Gal(b1-4)GlcNAc(b1-2)Man(a1-6)]Man(b1-4)GlcNAc(b1-4)[Fuc(a1-6)]GlcNAc
# In short: as §1
binder,measurement,setting,value
LlpA (Arthrobacter sp) (protein) MGSSHHHHHHSSGLVPRGSHMTLHPETALRPGAAATSPNSRYRLLYQTDGNLVLYGPDGPLWDSGTNGHGAGACIMQADGNLVLYGPNDEYVWDTETDNNPGSRLVIQDDGNAVIYRPDGSPLWATETCQPPGSADSHVLQSGSTLTPTHGIRSANGLYGLLYQTDGNLVFYGPDGPLWDSGTNGRGAGACIMQPDGNLVLYGPHDEYVWDTETDNNPGSRLVIQDDGNAVIYRPDGNPTWVTGTH,glycan array binding signal (z-score),[1],-0.605
same,glycan array binding signal (z-score),[2],1.72
same,glycan array binding signal (z-score),[3],1.97
same,glycan array binding signal (z-score),[4],-0.294
same,glycan array binding signal (z-score),Fuc(a1-2)Gal6S(b1-4)Glc,0.733
same,glycan array binding signal (z-score),[5],-0.344
same,glycan array binding signal (z-score),[6],-1.15
same,glycan array binding signal (z-score),[7],0.864
same,glycan array binding signal (z-score),[8],2.37
same,glycan array binding signal (z-score),[9],-0.96
same,glycan array binding signal (z-score),Fuc(a1-3)GlcNAc,-0.654
same,glycan array binding signal (z-score),[10],1.84
same,glycan array binding signal (z-score),Gal(b1-3)Gal(b1-4)GlcNAc,0.043
same,glycan array binding signal (z-score),[11],-0.211
same,glycan array binding signal (z-score),[12],-0.718
same,glycan array binding signal (z-score),[13],1.04
same,glycan array binding signal (z-score),[14],-0.238
same,glycan array binding signal (z-score),[15],0.644
same,glycan array binding signal (z-score),[16],-0.527
same,glycan array binding signal (z-score),[17],-0.295
same,glycan array binding signal (z-score),Gal(b1-4)GlcNAc6P,0.159
same,glycan array binding signal (z-score),[18],2.1
same,glycan array binding signal (z-score),GlcA(b1-6)Gal,0.793
same,glycan array binding signal (z-score),[19],0.79
same,glycan array binding signal (z-score),[20],0.389
same,glycan array binding signal (z-score),[21],-0.798
same,glycan array binding signal (z-score),[22],-0.159
same,glycan array binding signal (z-score),[23],0.596
